Drawing on PubChem BioAssay AID1347165 (National Center for Advancing Translational Sciences (NCATS), 2019), this text covers Potency for 101 molecules.

Molecules are shown by their SMILES. About 5,700 (2.6%) of roughly 220,000 compounds were called active. A call without a number means that no potency is given here. Inconclusive results (about 18%) are left out. The sample holds actives, similar compounds and a random draw of the others, so the mix is not that of the screen. Calls follow the shape of the dose curve; as a rule, active = well fitted inhibition curve with a large enough effect; inconclusive = small, poorly fitted or top-dose-only effect; inactive = no such curve, though single readings can be large or run the other way.
Potency is read from the fitted curve at half-maximal effect.

In the assay the target is Lysine-specific demethylase 5B (Homo sapiens) (UniProt Q9UGL1). The assay is described as follows: Primary screen for KDM5B Histone Demethylases FDH-coupled qHTS. Also: nearly all actives have a fitted effect of over 70% in size. As to conditions: FDH-coupled NADH fluorescence (FDH is formaldehyde dehydrogenase); series mostly up to 57.7 µM. Put shortly: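 Measured: NADH fluorescence change, 30 min, RT. System: KDM5BΔAP 200 nM final, H3K4me3 peptide, α-KG, Fe(II), ascorbate, NAD⁺ plus FDH, pH 7.5 HEPES. Compounds: titrated, 10 min pre-incubation with enzyme.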
Chain of Lysine-specific demethylase 5B (Homo sapiens) (Q9UGL1 whole entry, looked up): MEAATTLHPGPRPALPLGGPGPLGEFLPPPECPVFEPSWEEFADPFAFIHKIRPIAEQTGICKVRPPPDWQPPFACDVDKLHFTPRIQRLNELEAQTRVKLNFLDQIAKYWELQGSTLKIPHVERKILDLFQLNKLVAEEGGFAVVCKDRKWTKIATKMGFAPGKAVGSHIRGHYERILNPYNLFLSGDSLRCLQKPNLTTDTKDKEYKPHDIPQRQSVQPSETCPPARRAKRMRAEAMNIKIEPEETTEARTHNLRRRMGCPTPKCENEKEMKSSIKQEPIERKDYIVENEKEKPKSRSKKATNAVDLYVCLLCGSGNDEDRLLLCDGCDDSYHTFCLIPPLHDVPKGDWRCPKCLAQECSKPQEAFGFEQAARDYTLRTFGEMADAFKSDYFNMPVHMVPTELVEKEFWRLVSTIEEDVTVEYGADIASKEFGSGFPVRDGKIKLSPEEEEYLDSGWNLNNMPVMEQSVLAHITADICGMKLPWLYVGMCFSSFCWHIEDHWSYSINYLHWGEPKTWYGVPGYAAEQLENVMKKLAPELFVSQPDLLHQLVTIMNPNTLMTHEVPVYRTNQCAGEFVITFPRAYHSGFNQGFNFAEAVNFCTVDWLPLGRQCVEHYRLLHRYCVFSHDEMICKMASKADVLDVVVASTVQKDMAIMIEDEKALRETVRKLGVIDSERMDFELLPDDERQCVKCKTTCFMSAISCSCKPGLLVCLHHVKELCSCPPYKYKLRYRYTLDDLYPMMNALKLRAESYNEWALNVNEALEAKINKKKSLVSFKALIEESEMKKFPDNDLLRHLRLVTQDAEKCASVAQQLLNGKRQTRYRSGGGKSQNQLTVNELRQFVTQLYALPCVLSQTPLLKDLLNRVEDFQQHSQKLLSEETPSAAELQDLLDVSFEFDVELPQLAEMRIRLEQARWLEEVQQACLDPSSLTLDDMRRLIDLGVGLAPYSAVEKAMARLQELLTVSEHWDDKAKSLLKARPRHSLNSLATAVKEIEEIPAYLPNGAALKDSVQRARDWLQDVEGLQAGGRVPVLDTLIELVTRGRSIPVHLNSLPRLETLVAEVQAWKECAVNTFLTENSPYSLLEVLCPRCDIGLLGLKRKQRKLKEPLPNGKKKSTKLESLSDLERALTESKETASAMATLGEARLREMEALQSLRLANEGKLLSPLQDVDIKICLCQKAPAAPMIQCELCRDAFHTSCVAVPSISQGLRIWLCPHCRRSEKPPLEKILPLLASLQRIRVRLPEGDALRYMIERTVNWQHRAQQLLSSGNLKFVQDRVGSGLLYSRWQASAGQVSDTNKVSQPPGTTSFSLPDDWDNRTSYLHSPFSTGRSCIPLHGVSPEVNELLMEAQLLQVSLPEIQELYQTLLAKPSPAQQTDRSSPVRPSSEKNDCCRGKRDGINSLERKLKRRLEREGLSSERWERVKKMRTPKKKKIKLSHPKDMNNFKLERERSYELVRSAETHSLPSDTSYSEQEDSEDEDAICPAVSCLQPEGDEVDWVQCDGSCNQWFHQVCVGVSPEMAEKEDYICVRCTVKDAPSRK
(In general: Quantitative high-throughput screening tests each substance at several concentrations.)
For `O=C(Nc1c(-c2ccc(F)cc2)nc2ccccn12)c1cccc(F)c1`, the Potency entry was “inactive”.
Next, `CC(C)(C)c1ccc(C(=O)N2C[C@@H](CO)[C@H](c3ccccn3)C2)cc1`: “inactive”; `Cc1occc1C(=O)NC1CCCN(Cc2ccc(CC(C)C)cc2)C1` (stereo unspecified): “inactive”; `O=C(NCc1cccnc1)c1nc(-c2ccc(Cl)nc2)c2cnccn12`: 63.1 µM (active).
For the molecule `COc1ccc(CNC(=O)c2cccc3c2CCN3C(=O)c2ccc(F)cc2)cc1OC`, the Potency result is “inactive”.
Consider `CC(CNC(=O)c1cc2ccccc2[nH]1)c1ccccc1` (stereo unspecified), for which the Potency entry was “inactive”.
Consider `COc1ccc(C(=O)N[C@@H]2C[C@H](COc3cccc(C)n3)[C@@H](O)[C@H]2O)cc1`, for which the Potency entry is “inactive”.
With `CC(C)NC(=O)C1(CCO)CCN(c2ncccn2)C1` (stereo unspecified), the Potency was 31.6 µM (active).
Regarding `Cc1ccc(CNC(=O)c2c(O)nc3c(C)cccn3c2=O)cc1`, the Potency entry was “inactive”.
As for `COCC(=O)N[C@H]1CO[C@H]2[C@@H]1OC[C@@H]2Nc1nccc(C(C)(C)C)n1`, the Potency entry was “inactive”.
`CCc1c(C)sc(NC(=O)c2cccc(Br)c2)c1C#N`: the Potency result was “inactive”.
As for `CC1CCC2(CC1)NC(=O)N(CC(=O)NCc1ccco1)C2=O` (stereo unspecified), the Potency entry was “inactive”.
Take `Cc1nc(N(C)C)ncc1C(=O)N[C@@H]1CCOC[C@H]1Oc1ccccn1`: the Potency is 25.1 µM (active).
As to `Cc1ccc(C2=NC3(CCN(C(=O)c4ccc(C#N)cc4)CC3)ON2)cc1`, the Potency result is “inactive”.
For `COCC(=O)N(C1CCOCC1)C1CCN(C(=O)c2cccc(OC)c2)CC1`, the Potency result is “inactive”.
On to `Cc1cnc(CC2CCN(C(=O)c3cccc4[nH]ccc34)CC2)n1CC1CC1`, for which the Potency is 22.4 µM (active).
Turning to `O=C(COc1ccccc1)Nc1ccc2c(=O)c3ccccc3oc2c1`, the Potency entry is “inactive”.
Consider `O=C(CSc1ncnc2c1cnn2-c1ccccc1)NC(=O)NC1CCCC1`, for which the Potency result is “inactive”.
As for `CCOc1cc(C2CC(=O)NC(SCC(=O)OC)=C2C#N)ccc1O` (stereo unspecified), the Potency entry was “inactive”.
As to `CCOc1ccc(CC(=O)N2C[C@@H](N)C[C@H]2C(=O)NC(C)C)cc1`, the Potency result was “inactive”.
As to `O=C(NCc1ccccc1)N1CCN2C(=O)NC[C@H]2C1`, the Potency result is “inactive”.
`Cc1ccc(NC(=O)c2cc3n(n2)CC(c2ccc4c(c2)OCO4)OC3)cc1C` (stereo unspecified): the Potency is 35.5 µM (active).
`O=C1NC2(CCN(C(=O)c3ccccc3)C2)COc2ccccc21` (stereo unspecified): the Potency result is “inactive”.
Next, `CCNC(=O)NC(=O)CSc1nc(-c2ccco2)nc2ccccc12`: “inactive”; `Cc1ccc(-c2noc(Cn3cnc(C#N)n3)n2)cc1`: “inactive”; `Cc1ccc(NC(=O)c2ccoc2)cc1I`: “inactive”.
The same measure for `O=C(O)C/C(=C/c1cccc(Cl)c1)c1nc2ccccc2o1`: “inactive”.
Next, `C=CCNC(=O)C1N(C(C)C)C(=O)C12CCCC2` (stereo unspecified): “inactive”.
Turning to `O=C(NCCCn1ccnc1)c1ccc(-c2ncc3cnc(-c4cccc(F)c4)cn23)cc1`, the Potency is 17.8 µM (active).
The same measure for `O=C(c1ccccc1F)N1CCC(c2nn(-c3ccc(Cl)cc3)c(=O)[nH]2)CC1`: “inactive”.
For the molecule `O=C(CN1CCCCCC1)Nc1ccc(Cl)cc1F`, the Potency result is “inactive”.
For the molecule `CCOC(=O)CN1C(=O)C2(CC(=O)Nc3[nH]ncc32)c2ccccc21` (stereo unspecified), the Potency result is “inactive”.
On to `O=C(CSc1ncc(CO)n1Cc1ccc(F)cc1)NCc1ccc2c(c1)OCO2`, for which the Potency entry was “inactive”.
Turning to `C=CCNC(=O)C(NC(=O)c1cccc(OC)c1)C1CCN(C(=O)c2ccccc2F)CC1` (stereo unspecified), the Potency was 31.6 µM (active).
In the case of `COc1cccc(NC(=O)c2csnn2)c1`, the Potency result was “inactive”.
As for `COc1cccc(NC(=O)C2(C#N)CCCC2)c1`, the Potency entry was “inactive”.
`CCN(CC)C(=O)[C@@H](C)C1CC[C@@]2(C)Cc3sc(N)nc3[C@@H](C)[C@@H]2[C@H]1O` (stereo partly specified): the Potency entry was “inactive”.
Regarding `CCOCC(=O)Nc1nn(-c2cccc(F)c2)c2cccc(N3CCOC3=O)c12`, the Potency is 28.2 µM (active).
For the molecule `CN1C[C@@H](NC(=O)c2ccccc2)C[C@H]1c1nc(-c2ccccc2)no1`, the Potency result was “inactive”.
Consider `CCc1ccc(C(=O)C(C)Sc2nc3ccccc3c(=O)n2CCC(=O)OC)cc1` (stereo unspecified), for which the Potency result was “inactive”.
Next, `O=S(=O)(c1cccs1)N1CCn2cccc2C1c1ccccc1F` (stereo unspecified): “inactive”; `COc1ccc(CN2CCn3c(nn(-c4ccncc4)c3=O)C2)cc1`: “inactive”.
Next, `CN(c1ccccc1)c1cc(=O)c2ccnc(NC3CCOCC3)c2o1`: “inactive”; `O=C(NC1CC1)C1CCCN(c2nc3ncccc3o2)C1` (stereo unspecified): 35.5 µM (active).
Next, `CC(=O)Nc1cccc(C(=O)N2CCC3(CC2)NC(=O)N(c2cccc(Cl)c2)N3)c1`: “inactive”; `O=C(c1cccc(C(F)(F)F)c1)N1C[C@@H](CO)[C@H](c2ccccn2)C1`: “inactive”.
Turning to `COc1cccc(NC(=O)COc2cc(C)cc3oc(=O)cc(C)c23)c1`, the Potency result is “inactive”.
Turning to `CC(Sc1nc(CN2CCOCC2)nc2ccccc12)C(=O)NC1CCCCCC1` (stereo unspecified), the Potency entry was “inactive”.
On to `COc1ccccc1NC(=O)C1CCN(c2nc3ccccc3nc2OC)CC1`, for which the Potency entry was “inactive”.
The same measure for `O=C(c1cnccn1)N1CC2CC(C1)[C@H]1CCCC(=O)N1C2` (stereo partly specified): “inactive”; for `C=CCN(C)C(=O)[C@@H](C)C1CC[C@@]2(C)Cc3sc(NS(=O)(=O)c4ccc(Cl)cc4)nc3[C@@H](C)[C@@H]2[C@H]1O` (stereo partly specified): 28.2 µM (active).
Next, `CSCC[C@H](NC(=O)CSc1cc(Cl)ccc1Cl)c1nc2ccccc2[nH]1`: “inactive”.
As for `c1cc(-c2ccc3c(c2)OCCCO3)n2ncnc2n1`, the Potency was 15.8 µM (active).
Turning to `OCC#Cc1csc(CN2CCCC3(CCNCC3)CC2)c1`, the Potency entry was “inactive”.
Take `COc1ccc2c(c1)OCC(C(=O)NCc1cc3cc(OC)ccc3[nH]1)C2` (stereo unspecified): the Potency was 25.1 µM (active).
As for `COc1ccc(CN2CC(Oc3ccc(F)c(F)c3)C2)cc1`, the Potency entry was “inactive”.
Turning to `Oc1ccc(-c2ccc(-c3nc(CCc4ccccc4)no3)cn2)cc1`, the Potency was 25.1 µM (active).
Next, `CCN(CC)c1nc2ccccc2nc1C(=O)Nc1ccc(C)cc1C`: “inactive”; `CCOc1ccccc1NC(=O)NC1CCCCCCC1`: “inactive”.
The same measure for `COc1ccccc1C(=O)N1CCC2(CC1)C(=O)Nc1ccccc12`: “inactive”; for `COCCn1c(C)nnc1-c1cc(-c2cccc(F)c2)ccn1`: “inactive”.
Turning to `COc1ccccc1OCCNC(=O)c1cn2ccnc(-c3ccc(C)cc3)c2n1`, the Potency is 28.2 µM (active).
Take `COc1ccccc1C(=O)N1CCC2(C1)C(=NC1CCCCC1)NC(=O)N2c1cccnc1` (stereo unspecified): the Potency entry was “inactive”.
For the molecule `Cc1noc(-c2ccccc2NC(=O)C2CC(=O)N(c3cccc(C(F)(F)F)c3)C2)n1` (stereo unspecified), the Potency entry is “inactive”.
As for `CCOC(=O)C1CCN(CC(O)c2cccc(C(F)(F)F)c2)CC1` (stereo unspecified), the Potency entry is “inactive”.
For `Cc1cc(C)c(-c2cc(C(=O)Nc3ccccc3C(F)(F)F)[nH]n2)c(O)c1`, the Potency result is “inactive”.
The same measure for `CC(C)c1ccc(C(=O)OC2CCOC2=O)cc1` (stereo unspecified): “inactive”.
The same measure for `CC(C)CNc1ccc2nnc(-c3ccccn3)n2n1`: 31.6 µM (active); for `Cc1nn(-c2ncnc3nc[nH]c23)c2c1C(c1ccc(F)cc1F)CC(=O)N2` (stereo unspecified): “inactive”; for `O=C(N/N=C/c1ccccc1Cl)c1ccc(Cl)s1`: “inactive”.
Regarding `CCCc1nc(SCC(=O)N2CCCC2)c2c(=O)n(C)c(=O)n(C)c2n1`, the Potency result is “inactive”.
Consider `COc1cccc(CN2CCN(Cc3ncccc3C)CC2)c1O`, for which the Potency result was “inactive”.
Consider `CC(C(=O)N1CCc2ccccc21)N(C)CC(=O)Nc1ccc(F)cc1` (stereo unspecified), for which the Potency entry is “inactive”.
`Cc1ccsc1-c1[nH]nc2ncc(-c3ccccc3O)nc12`: the Potency entry is “inactive”.
As to `Cc1ccc(CN2CCOc3cc([S+](=O)([O-])N(C)C)ccc3C2)c(F)c1`, the Potency entry is “inactive”.
With `O=C(CCNc1c(-c2ccccc2)nc2cnccn12)N1CCC(N2CCCCC2)CC1`, the Potency is 28.2 µM (active).
Regarding `O=C(c1ccc(Cl)cc1)N(Cc1ccco1)c1ccc(O)cc1`, the Potency result was “inactive”.
The same measure for `CCC(C(=O)NCCn1ccn2nc(-c3ccc(F)cc3)cc2c1=O)c1ccccc1` (stereo unspecified): “inactive”; for `COc1ccc(C(=O)N[C@H]2C[C@@H]3CC[C@H]2C3)cc1`: “inactive”.
As to `CCc1ccc(CCC(=O)NC)cc1`, the Potency result is “inactive”.
As for `Cc1ccc(S(=O)(=O)N2CC(C)N(S(C)(=O)=O)C2)cc1` (stereo unspecified), the Potency entry was “inactive”.
In the case of `Cc1cc2ccccc2n1CCNC(=O)c1ccc(F)cc1`, the Potency result is “inactive”.
Take `COc1ccc(C(=O)NCc2nnc3cc(-c4nc(C)no4)ccn23)cc1`: the Potency was 25.1 µM (active).
Regarding `COc1ccc(CNC(=O)c2cc3c(s2)CN(C2CC2)C3)cc1OC`, the Potency is 11.2 µM (active).
The same measure for `Cc1cccc(C(C)C)c1NC(=O)CSc1nnc(-c2cc(-c3ccccc3)n[nH]2)n1N`: “inactive”; for `CC(C)OCCC(=O)N1CCCC(CN2CCN(c3ccccn3)CC2)C1` (stereo unspecified): “inactive”; for `Cc1ccc(C(=O)NCC(c2cccs2)N(C)C)cc1S(=O)(=O)N1CCOCC1` (stereo unspecified): “inactive”.
Consider `CN1CCc2c([nH]c3ccccc23)C12CCN(C(=O)c1nccc3ccccc13)CC2`, for which the Potency entry was “inactive”.
As to `Cc1ccc(CNC(=O)Cc2cn(C)c3ccccc23)cc1`, the Potency entry was “inactive”.
Turning to `COC(=O)[C@@H]1C[C@@H](NC(=O)c2ccc(-c3nnn(C)n3)cc2)CN1C`, the Potency entry is “inactive”.
Consider `CN(CC1CCN(CCc2cccc(F)c2)CC1)C(=O)c1cn2cccnc2n1`, for which the Potency was 28.2 µM (active).
Turning to `Cc1cnc(C)c(N2CCN(C(=O)C3CCC(=O)N(CCc4cccc(F)c4)C3)CC2)n1` (stereo unspecified), the Potency result was “inactive”.
With `O=c1[nH]c(C2CCN(Cc3ccccc3)CC2)nc2ccc(F)cc12`, the Potency result is “inactive”.
Turning to `CN(C)c1cccc(-c2cn(C)c(=O)n3cc(COc4ccc(Cl)cc4)nc23)c1`, the Potency was 25.1 µM (active).
Regarding `Cc1ccccc1C(=O)N1CCN(c2ccc([N+](=O)[O-])c(-n3nc(C)c4ccccc4c3=O)c2)CC1`, the Potency entry is “inactive”.
In the case of `O=C(CSc1nccn1Cc1ccc(F)cc1)NCc1ccccc1`, the Potency result is “inactive”.
The same measure for `Cc1ccc(S(=O)(=O)NCCC(=O)Nc2cccc(S(N)(=O)=O)c2)cc1C`: “inactive”; for `COCCN1C(=O)C(O)=C(C(=O)c2ccc(C)o2)C1c1ccc(O)c(OC)c1` (stereo unspecified): “inactive”; for `COc1ccc(NC(=O)CSc2nccn2-c2cccc(C(F)(F)F)c2)cc1`: “inactive”.
`COCC1CCN(C(=O)c2ccc3oc(Cc4ccccc4)nc3c2)C1` (stereo unspecified): the Potency entry was “inactive”.
Consider `O=C(NC1(c2ccc(Cl)cc2)CCC1)c1cc(Cl)c[nH]1`, for which the Potency entry is “inactive”.
